Measurements taken from PubChem BioAssay.
Active and inactive are the calls of the source. Unless noted, the rule behind the calls is not given here.

Columns and labels:
[1] = resazurin metabolic signal in HepG2 cells – cell-based, resazurin fluorescence, 24 h, PK04 Diversity Set, profiling panel (AID 1172); details: HepG2 viability, higher = more signal
[2] = budding yeast growth changes without added modifier – OD600, strain BY4716, 24 h, basal condition, primary screen (AID 1173); details: S. cerevisiae BY4716 growth, OD600, 24 h; higher = more signal, called active from +8 up or from −8 down
[3] = viability profiling in MM1S myeloma cells – cell-based, resazurin fluorescence, basal, 24 h, PK04 Diversity Set, profiling panel (AID 1174); details: higher = more signal, called active from +8 up or from −8 down;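 note: MM1S multiple myeloma cell line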
[4] = target: Dihydroorotate dehydrogenase (quinone), mitochondrial (Plasmodium falciparum (isolate 3D7)) (UniProt Q08210); experiment: inhibition of P. falciparum DHODH – biochemical, C-terminal His tag, absorbance 600 nm, primary screen (AID 1175); details: PfDHODH enzyme, DCIP absorbance 600 nm; higher = more signal, called active from +8 up or from −8 down;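 note: recombinant parasite enzyme with a five histidine tag at its C terminus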
Sequence of Dihydroorotate dehydrogenase (quinone), mitochondrial (Plasmodium falciparum (isolate 3D7)) (Q08210 whole entry, looked up): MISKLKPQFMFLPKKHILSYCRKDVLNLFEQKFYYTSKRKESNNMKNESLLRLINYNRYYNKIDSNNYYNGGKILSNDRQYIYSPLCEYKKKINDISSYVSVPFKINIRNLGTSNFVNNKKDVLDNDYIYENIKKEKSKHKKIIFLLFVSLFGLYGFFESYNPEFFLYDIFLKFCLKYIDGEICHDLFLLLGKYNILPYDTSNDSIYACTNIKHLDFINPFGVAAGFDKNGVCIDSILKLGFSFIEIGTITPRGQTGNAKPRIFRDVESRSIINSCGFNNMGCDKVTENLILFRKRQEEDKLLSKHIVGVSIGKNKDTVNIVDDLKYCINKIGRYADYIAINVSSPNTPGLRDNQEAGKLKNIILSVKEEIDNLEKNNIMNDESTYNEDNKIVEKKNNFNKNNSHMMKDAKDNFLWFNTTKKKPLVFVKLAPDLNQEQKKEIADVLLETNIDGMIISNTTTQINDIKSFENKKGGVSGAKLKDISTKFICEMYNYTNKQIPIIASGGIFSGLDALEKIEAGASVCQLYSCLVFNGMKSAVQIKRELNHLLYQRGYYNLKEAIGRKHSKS

[5] = inhibition of PAO1 biofilm formation – strain PAO1, LB-PBS medium, absorbance 600 nm, primary screen (AID 1176); details: P. aeruginosa PAO1 growth/biofilm, A600, 12 h; higher = more signal
[6] = growth modulation of vineyard yeast isolate – strain RM11-1a, OD600, basal, 24 h, primary screen (AID 1177);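 note: cultures grown under basal conditions with no added stressor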; details: S. cerevisiae RM11-1a growth, OD600, 24 h; higher = more signal, called active from +8 up or from −8 down
[7] = growth of efflux-deficient E. coli DRC39 – strain DRC39, OD650, 24 h, E. coli filamentation inducers, primary screen (AID 1178);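 note: growth measured as culture turbidity by optical density at 650 nm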; details: E. coli DRC39 acrAB, higher = more signal, called active from +8 up or from −8 down
[8] = growth of efflux-deficient E. coli DRC39 – strain DRC39, OD650, 48 h, E. coli filamentation inducers, primary screen (AID 1179);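 note: screen aims at cell division blockers that make cells filament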; details: E. coli DRC39 delta-acrAB growth, higher = more signal, called active from +8 up or from −8 down
[9] = viability profiling in RPMI8226 myeloma cells – cell-based, resazurin fluorescence, basal, 24 h, PK04 Diversity Set, profiling panel (AID 1180); details: higher = more signal;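 note: RPMI8826 multiple myeloma cell line at 5000 cells per well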
[10] = target: E3 ubiquitin-protein ligase XIAP (Homo sapiens) (UniProt P98170); experiment: small molecules binding XIAP protein – biophysical, small-molecule microarray, fluorescence 635 nm, primary screen (AID 1181); details: higher = more signal;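 note: score merges 667 nm emission and signal to noise over triplicate slides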
Sequence of E3 ubiquitin-protein ligase XIAP (Homo sapiens) (P98170 whole entry, looked up, the tested form may be a part): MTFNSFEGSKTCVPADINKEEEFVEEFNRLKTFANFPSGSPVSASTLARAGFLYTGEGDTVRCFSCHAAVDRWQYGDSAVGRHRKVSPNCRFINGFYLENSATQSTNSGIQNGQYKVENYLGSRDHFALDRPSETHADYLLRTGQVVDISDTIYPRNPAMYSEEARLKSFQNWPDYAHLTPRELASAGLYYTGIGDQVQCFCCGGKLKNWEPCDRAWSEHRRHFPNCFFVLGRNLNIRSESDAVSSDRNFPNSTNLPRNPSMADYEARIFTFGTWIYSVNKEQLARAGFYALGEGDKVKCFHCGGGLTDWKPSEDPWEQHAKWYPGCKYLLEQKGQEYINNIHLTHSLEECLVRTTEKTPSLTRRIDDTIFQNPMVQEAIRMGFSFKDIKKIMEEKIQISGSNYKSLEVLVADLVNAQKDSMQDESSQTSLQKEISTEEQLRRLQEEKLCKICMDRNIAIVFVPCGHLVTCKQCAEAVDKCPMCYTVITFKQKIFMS

[11] = tested on: XIP peptide (Xip251-270) binding; experiment: XIP fragment 251-270 binding compounds – biochemical, small-molecule microarray, fluorescence 635/667 nm, 0.1 µg/mL protein, primary screen (AID 1182); details: fluorescent protein binding, 635 nm, higher = more signal, called active from +8 up or from −8 down
XIP peptide (Xip251-270) = experiment: compounds binding XIP fragment 251-270 – biochemical, small-molecule microarray, fluorescence 635/667 nm, 0.5 µg/mL protein, primary screen (AID 1183); details: fluorescence 635 nm, higher = more signal
[12] = blood-stage malaria parasite viability loss – strain 3D7, DAPI fluorescence, 100 nL, primary screen (AID 1184);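 note: parasites grown inside human red blood cells in medium with human serum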; details: P. falciparum 3D7 growth, 3 d, higher = more signal
[13] = target: Homeobox protein Hox-A13 (Mus musculus) (UniProt Q62424); experiment: disruptors of Hoxa13 oligonucleotide interaction – biochemical, fluorescence polarization, labeled oligonucleotide, primary screen (AID 1185); details: Hoxa13:DNA binding, 15 min, higher = more signal, called active from +8 up or from −8 down
Sequence of Homeobox protein Hox-A13 (Mus musculus) (Q62424 whole entry, looked up): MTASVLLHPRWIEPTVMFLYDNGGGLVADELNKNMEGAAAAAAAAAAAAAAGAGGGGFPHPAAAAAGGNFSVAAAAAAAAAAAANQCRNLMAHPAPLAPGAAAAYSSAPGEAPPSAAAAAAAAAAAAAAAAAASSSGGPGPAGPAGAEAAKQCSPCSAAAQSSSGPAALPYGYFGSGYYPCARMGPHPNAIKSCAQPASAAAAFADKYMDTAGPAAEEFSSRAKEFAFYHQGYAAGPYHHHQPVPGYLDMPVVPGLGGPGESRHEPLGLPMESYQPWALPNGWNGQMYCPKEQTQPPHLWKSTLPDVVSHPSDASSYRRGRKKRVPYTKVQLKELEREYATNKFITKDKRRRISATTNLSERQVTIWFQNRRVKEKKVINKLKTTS

[14] = blockers of DNA damage checkpoint Chk1 activation – imaging, HeLa, hydroxyurea, phospho-Chk1 antibody, percent positive cells, primary screen (AID 1186); details: hydroxyurea-induced phospho-Chk1 immunofluorescence imaging, higher = more signal
[15] = blockers of DNA damage checkpoint Chk1 activation – imaging, HeLa, hydroxyurea, phospho-Chk1 nuclear intensity, primary screen (AID 1187); details: hydroxyurea-induced phospho-Chk1 immunofluorescence imaging, higher = more signal

Compound	z-score [1]	z-score [2]	z-score [3]	composite z-score [4]	z-score [5]	z-score [6]	z-score [7]	z-score [8]	z-score [9]	composite z-score [10]	composite z-score [11]	composite z-score (XIP peptide (Xip251-270))	z-score [12]	z-score [13]	z-score [14]	z-score [15]
COc1ccc(NN2C(C(O)c3ccc(N(C)C)cc3)C=CC3C(=O)N(C4CCCCC4)C(=O)C32)cc1 (centres undefined)	0.252	-0.796 (inactive)	-0.0447 (inactive)	0.128 (inactive)	0.862 (inactive)	-0.0156 (inactive)	-0.723 (inactive)	-0.224 (inactive)	-1	0.17	1.02 (inactive)	0.68	-0.087	-4.68 (inactive)	-0.217 (inactive)	-0.837 (inactive)
CC(C)[Si](C#CCCCC#N)(Oc1ccccc1Br)C(C)C	-0.192	-3.82 (inactive)	0.456 (inactive)	0.0781 (inactive)	0.313 (inactive)	-0.218 (inactive)	-0.9 (inactive)	-0.832 (inactive)	-0.193	-0.0525	0.983 (inactive)	-0.0206	0.306	-1.08 (inactive)	0.365 (inactive)	0.0882 (inactive)
CC[C@@H]1C=C(C(=O)O)[C@H](c2cccc3ccccc23)N1S(=O)(=O)c1ccc(C)cc1	-0.359	0.518 (inactive)	-0.653 (inactive)	0.859 (inactive)	0.546 (inactive)	-0.43 (inactive)	-0.624 (inactive)	0.225 (inactive)	-1	-0.359	0.406 (inactive)	0.437	-0.509	-1.85 (inactive)	-1.25 (inactive)	-1.44 (inactive)
CCOC(=O)C1=CC[C@H]2C(=O)N(c3ccccc3)C(=O)[C@@H]12	0.119	0.206 (inactive)	-0.811 (inactive)	0.494 (inactive)	-0.417 (inactive)	-0.337 (inactive)	-0.809 (inactive)	-1.17 (inactive)	-0.0357	0.154	0.571 (inactive)	0.903	-0.55	-3.98 (inactive)	0.152 (inactive)	-0.177 (inactive)
COC(=O)c1c(CC[C@@H](CO)NC(=O)N[C@H](Cc2ccccc2)Cn2cc(-c3ccccn3)nn2)oc(C(C)=O)c1C(=O)OC	-1.62	-0.295 (inactive)	-1.13 (inactive)	0.0502 (inactive)	-0.0149 (inactive)	-0.559 (inactive)	-0.347 (inactive)	-0.793 (inactive)	-0.857	-0.135	0.593 (inactive)	0.0667	0.0007	-4.84 (inactive)	0.269 (inactive)	0.15 (inactive)
[N-]=[N+]=NCc1ccccc1[C@H]1OC(c2ccc(OCCCO)cc2)=N[C@@]1(Cc1ccccc1)C(=O)N1CCCCC1	0.804	-1.95 (inactive)	-1.71 (inactive)	0.451 (inactive)	-0.441 (inactive)	-0.923 (inactive)	1.29 (inactive)	1.25 (inactive)	-0.941	-0.0622	-0.178 (inactive)	0.625	-2.4	-4.35 (inactive)	-0.959 (inactive)	-1.5 (inactive)
COc1cc(CO)cc(I)c1O[C@H]1C=C(C(=O)NCCO)C[C@@H](NC[C@@H]2CCCO2)[C@@H]1O	0.773	-0.813 (inactive)	-0.292 (inactive)	0.459 (inactive)	0.0694 (inactive)	0.683 (inactive)	1.16 (inactive)	0.915 (inactive)	0.577	-0.13	0.546 (inactive)	0.711	-1.22	-6.95 (inactive)	-0.399 (inactive)	-1.01 (inactive)
C=C(CCCC)/C(=C/C[C@H](OC(C)=O)c1ccccc1OCCO)c1cnc2ccccc2c1	-0.671	-0.468 (inactive)	-1.37 (inactive)	-5.76 (inactive)	0.26 (inactive)	1.15 (inactive)	-0.709 (inactive)	-0.742 (inactive)	-0.905	-0.13	2.68 (inactive)	0.657	-2.52	-5.13 (inactive)	0.444 (inactive)	0.328 (inactive)
O=C1NC(=O)C2C1C=CC(C(O)c1ccc(I)cc1)N2Nc1ccccn1 (centres undefined)	-1.45	-0.27 (inactive)	-0.766 (inactive)	0.309 (inactive)	1.48 (inactive)	0.275 (inactive)	-0.062 (inactive)	-0.495 (inactive)	-1.01	0.189	0.932 (inactive)	0.457	1.04	-1.85 (inactive)	0.955 (inactive)	0.534 (inactive)
CC(C)(C)OC(=O)CC[C@]1(C(N)=O)N=C(c2ccc(OCCCO)cc2)O[C@H]1c1ccccc1	-0.49	0.45 (inactive)	-0.689 (inactive)	-0.0959 (inactive)	0.55 (inactive)	0.663 (inactive)	-0.218 (inactive)	-0.585 (inactive)	-0.676	0.12	1.25 (inactive)	-0.612	0.404	-2.87 (inactive)	0.444 (inactive)	-0.0163 (inactive)
O=C1O[C@H](c2ccccc2)[C@H](c2ccccc2)N2[C@H]1[C@@H](C(=O)NC[C@H](O)c1ccccc1)[C@]1(C(=O)Nc3ccc(C#CC4=CCCCC4)cc31)[C@H]2c1ccccc1OCCO	-2.02	1.89 (inactive)	-6.77 (inactive)	-0.894 (inactive)	2.9 (inactive)	1.96 (inactive)	-0.561 (inactive)	0.105 (inactive)	-6.5	-0.144	-0.0939 (inactive)	0.203	-0.285	1.5 (inactive)	0.0263 (inactive)	-0.294 (inactive)
COc1ccc([Si](C)(C)[C@@H]2[C@@H](CCn3cc([C@H](O)c4ccccc4)nn3)O[C@]3(C(=O)N(Cc4cccc(N5CCC5=O)c4)c4ccccc43)[C@H]2C)cc1	0.736	-0.0294 (inactive)	-0.939 (inactive)	0.219 (inactive)	2.05 (inactive)	1.01 (inactive)	0.603 (inactive)	0.127 (inactive)	0.123	0.0345	0.863 (inactive)	0.46	-2.48	-2.8 (inactive)	-0.529 (inactive)	-0.414 (inactive)
COCCOC(=O)N1C(=O)[C@@]2(c3cc(C#CC4(O)CCCCCC4)ccc31)[C@H](c1ccccc1OCCO)N1[C@H](c3ccccc3)[C@H](c3ccccc3)OC(=O)[C@H]1[C@@H]2C(=O)N1CCc2cc(OC)c(OC)cc2C1	0.598	2.06 (inactive)	-0.9 (inactive)	0.445 (inactive)	2.26 (inactive)	3.05 (inactive)	-0.404 (inactive)	-0.405 (inactive)	-0.203	-0.127	0.164 (inactive)	0.741	-1.89	-0.494 (inactive)	-0.149 (inactive)	0.27 (inactive)
C=C(CCCC)C(=O)CC[C@H](OC(=O)c1cccnc1)c1ccc(OCCO)cc1	-0.91	-0.329 (inactive)	-3.27 (inactive)	-0.816 (inactive)	1.09 (inactive)	1.32 (inactive)	-0.911 (inactive)	-0.855 (inactive)	-3.01	0.0322	0.0908 (inactive)	-0.543	-2.96	-5.21 (inactive)	0.457 (inactive)	0.433 (inactive)
COC(=O)[C@@]1(Cc2ccc(F)cc2)[C@H]2c3cc(C(=O)N(C)C)n(Cc4cc(C)n(C)n4)c3C[C@H]2CN1C(=O)c1ccccc1	-0.806	-0.169 (inactive)	-0.943 (inactive)	-0.368 (inactive)	0.495 (inactive)	-0.0352 (inactive)	-0.431 (inactive)	-0.851 (inactive)	-0.856	0.473	0.537 (inactive)	0.801	-0.358	-1.42 (inactive)	0.669 (inactive)	0.333 (inactive)
C=CCNC(=O)[C@H]1[C@@H]2C(=O)O[C@@H](c3ccccc3)[C@@H](c3ccccc3)N2[C@@H](c2ccc(OCCO)cc2)[C@]12C(=O)Nc1ccc(C#CCC(C(=O)OC)C(=O)OC)cc12	0.47	1.62 (inactive)	-0.447 (inactive)	0.26 (inactive)	2.63 (inactive)	2.22 (inactive)	0.634 (inactive)	-0.115 (inactive)	-2.64	0.0975	1.06 (inactive)	0.635	-2.03	-2.29 (inactive)	0.239 (inactive)	0.514 (inactive)
O=C(O)[C@H](Cc1ccccc1)n1cc(-c2ccccc2)nn1	0.562	0.0419 (inactive)	0.0284 (inactive)	-0.0341 (inactive)	0.738 (inactive)	-0.14 (inactive)	-0.0353 (inactive)	-0.202 (inactive)	-0.46	0.0812	-0.152 (inactive)	0.297	0.0447	-1.17 (inactive)	0.425 (inactive)	-0.0072 (inactive)
CCCCN1CC=CC23O[C@@H]4C=CCOC(=O)[C@@H]4[C@H]2C(=O)N(CCCCCCO)[C@@H]3C1=O (some centres undefined)	-0.556	0.0518 (inactive)	0.0626 (inactive)	-0.838 (inactive)	-0.112 (inactive)	-0.55 (inactive)	0.272 (inactive)	0.25 (inactive)	-0.386	0.245	1.31 (inactive)	-1.46	-0.198	-4.53 (inactive)	-0.0344 (inactive)	-0.364 (inactive)
CC(C)NC(=O)[C@@H]1c2ccccc2C(=O)N(C(C)C)[C@H]1c1ccc(CO)cc1	1.02	-0.37 (inactive)	0.537 (inactive)	0.654 (inactive)	-0.397 (inactive)	0.0971 (inactive)	0.494 (inactive)	0.671 (inactive)	0.135	-0.398	0.736 (inactive)	0.226	-0.25	-2.52 (inactive)	-0.0669 (inactive)	0.385 (inactive)
